Measured values from PubChem BioAssay AID1259312 (Keith Lab, Institute of Cancer Science, University of …, 2017).
About 200 (4.4%) of roughly 4,500 compounds were called active. Many of the other results were omitted from the sample, so actives are more common in it than they were. Unmarked numbers belong to inactive results.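 The calls were made as follows: active = cell survival measured by absorbance rises more than 2.5-fold over infected cells without compound; inactive = the rest.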

Experiment: survival after telomere uncapping, modulators, primary screen, cell-based (AID 1259312);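 also: virus expresses mutant telomerase RNA that uncaps telomeres and kills cells; compound added 2 days after infection so exposure lasts 3 days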
Settings: HCT116 + Ad-hTR-mut, MTT, 5 d; at 10 µM, active compounds read high

Compound	fold change
O=c1[nH]c2nonc2[nH]c1=O	inactive
O=C1OC(C2OC(=O)c3ccccc32)c2ccccc21 (stereo unspecified)	-2.64
CC1(C)CC2CC(C)(CN2S(=O)(=O)c2ccc(N)cc2)C1 (stereo unspecified)	-1.15
CC(C)(C)c1ccc(C(N2CCCCC2)P(=O)(c2ccccc2)N2CCCCC2)cc1 (stereo unspecified)	-1.12
N#CCN(CC#N)C(=O)c1ccco1	-1.86
NCCCCn1ccnc1	2.97 (active)
N#CC1=C(N)n2c(s/c(=C/c3ccc(Cl)cc3Cl)c2=O)=C(C#N)C1c1ccc(Cl)cc1Cl (stereo unspecified)	1.33
Cc1ccc(C)c(-c2c(C#N)c(N)nc3c2CCCCC3)c1	-1.2
Clc1ccc(N=Cc2cccs2)cc1	1.21
COc1ccc2nc(N=C(N)N)nc(C)c2c1	1.75
Cc1ccc(-c2nc(Cn3c(-c4cscn4)nc4ccccc43)cs2)cc1	-1.62
N#C/C(=C\c1ccccc1/C=C(\C#N)c1ccc2c(c1)OCO2)c1ccc2c(c1)OCO2	1.78
O=C1c2ccc(Br)cc2C(=O)N1CNc1ccc(Br)cc1	2.94 (active)
NCCCN1CCc2ccccc21	-1.28
O=C1CC(=O)N(c2ccc(Br)cc2)N1	-1.32
O=C1CN(C(=O)Cn2c(=O)oc3ccccc32)c2ccccc2N1	-1.03
c1ccc2c(c1)[nH]c1nc3nnnn3nc12	active
CC[C@H](/C=C/[C@@H](C)[C@H]1CC[C@H]2[C@@H]3CC=C4C[C@@H](O)CC[C@]4(C)[C@H]3CC[C@]12C)C(C)C	-1.34
COc1ccc(-c2nnc(N)o2)cc1	1.14
Cc1cccc(NS(=O)(=O)c2cc(Cl)ccc2Cl)n1	1.41
CC(=O)OC1CCC2(C)C(=CCC3C2CCC2(C)C3CC3OC32[C@H](C)OC(C)=O)C1 (stereo partly specified)	4.11 (active)
OC[C@H]1O[C@@H](O[C@@H]2[C@@H](CO)O[C@](O)(CO)[C@H]2O)[C@H](O)[C@@H](O)[C@H]1O	1.55
CCOC(=O)C(C(C)=O)C(C(C)=O)C(=O)OCC (stereo unspecified)	1.67
N#Cc1sc2nc(-c3cccs3)ccc2c1N	5 (active)

Compound	fold change
COc1ccc(C(O)c2nccn2C)cc1OC (stereo unspecified)	-1.55
CSc1nc(-c2ccc([N+](=O)[O-])cc2)nn1C	-3.83
CN(C)c1ccc(C=Nc2ccc3[nH]c(=O)[nH]c3c2)cc1[N+](=O)[O-]	-1.64
O=[N+]([O-])c1cc(Br)cc(C=Nc2cc(Cl)cc(Cl)c2)c1O	inactive
O=[N+]([O-])c1ccc(N2CCCCC2)cc1N1CCOCC1	-1.29
COC1OC(COC(c2ccccc2)(c2ccccc2)c2ccccc2)C(O)C(O)C1O (stereo unspecified)	2.72 (active)
O=C1C2C3CC(C(Br)C3Br)C2C(=O)N1c1ccc(Br)cc1 (stereo unspecified)	1.06
ClCCOc1nc(OCCCl)nc(OCCCl)n1	2.12
O=C1C2C3c4ccccc4C(c4ccccc43)C2C(=O)N1c1ccc2ccccc2c1 (stereo unspecified)	3.16 (active)
O=[N+]([O-])c1ccc(O)c(C=Nc2ccc(I)cc2)c1	inactive
O=[N+]([O-])c1ccc(N2CCN(S(=O)(=O)c3ccc(Br)cc3)CC2)cc1	1.35
O=[N+]([O-])c1ccc(NCCCn2cnc3ccccc32)nc1	1.16
COc1ccc(CC2=CN(C)CC3=C2OC(N)=C(C#N)C3c2ccc(OC)c(OC)c2)cc1OC (stereo unspecified)	-1.28
Nc1c(Cl)cc(-c2nc3ccccc3o2)cc1Cl	1.24
COc1cccc(OC)c1-c1noc(CSc2nc3ccccc3o2)n1	-1.15
O=C1c2ccccc2C(O)(O)C1(O)C1(O)C(=O)c2ccccc2C1(O)O (stereo unspecified)	-1.12
Oc1ccc(Br)c(C=Nc2ccc(-c3ccc(N=Cc4cc(Br)ccc4O)cc3)cc2)c1	active
O=[N+]([O-])c1ccc(O)c(N=Cc2cc(Br)cc([N+](=O)[O-])c2O)c1	inactive
O=[N+]([O-])c1ccc(N=Cc2cc(Br)cc(Br)c2O)cc1	active
N#CC1=C(N)OC2=C(C(=O)CCC2)C1c1ccc2c(c1)OCO2 (stereo unspecified)	1.15
O=C(Nc1ccc(I)cc1)C1CCCN1C(=O)c1cccs1 (stereo unspecified)	1.51
CC(=O)N1c2ccccc2C2(C)C(C1(C)C)C2(Cl)Cl (stereo unspecified)	4.16 (active)
CCc1ccc(C(C2C(=O)CC(C)(C)CC2=O)C2C(=O)CC(C)(C)CC2=O)s1	-2.62
O=C(O)Cn1c(O)c(/C=C2/C=c3ccccc3=NC2=O)sc1=S	inactive

Compound	fold change
Fc1ccc(CSc2nnc(SCc3ccccc3F)s2)cc1	-1.07
CC(N)c1nc(-c2cccnc2)no1 (stereo unspecified)	-2.47
O=C1ON=C(c2ccccc2)/C1=C/N1CCCCC1	-1.47
CCOC(=O)/C(C#N)=C(\C#N)C(=O)OCC	1.04
COc1cc(NC(=O)CCC(=O)O)nc(OC)n1	-1.34
C=CCOC(=O)c1sc(NC(=O)c2ccco2)nc1C	-1.45
CCCCc1ccc(C2C3=C(CC(C)(C)CC3=O)OC3=C2C(=O)CC(C)(C)C3)s1	-1.42
Nc1nnc(SCc2cccc(CSc3nnc(N)s3)n2)s1	1.27
NC(CCCC(N)C(=O)O)C(=O)O (stereo unspecified)	-1.27
O=S(=O)(Nc1ccc(S(=O)(=O)Nc2ccc(F)cc2)cc1)c1ccccc1	-1.01
CC12C=CC(=O)C=C1CCC1C3CC(O)C(O)(C(=O)CO)C3(C)CC(O)C12F (stereo unspecified)	1.13
COc1cc(OC)cc(-c2nc(N)n[nH]2)c1	1.56
Cc1cc(C)c(CSc2nc(C)cc(=O)[nH]2)c(C)c1	inactive
CC(C)(C)[Si](C)(C)N1C(=O)C[C@H]1C(=O)O	1.19
CN=C1/C(=N/O)C=CC2CCCCC12 (stereo unspecified)	inactive
O=[N+]([O-])c1ccc(NS(=O)(=O)c2ccccc2)c([N+](=O)[O-])c1	3.49 (active)
O=C(O)c1ccn[nH]1	3.42 (active)
O=S(=O)(Nc1ccc(Cl)cc1)c1ccc(NS(=O)(=O)c2ccc3c(c2)OCCO3)cc1	-1.18
Cc1nc2ccc3ccccc3c2s1	-2.18
Cc1[nH]c2ccccc2c1C(=O)C(=O)NC(C)(C)C	-1.22
COc1cc2c(cc1N)OCO2	-1.08
O=[N+]([O-])c1ccc(NCCO)c([N+](=O)[O-])c1	1.74
Oc1c(Br)cc(Br)cc1C=Nc1ccc(Cl)cc1Cl	active
